The values below come from the supplement of paper PMC6555819.

In this experiment the test system is RARg homodimer (NR concentration 270 nM). The experiment can be described thus: PBM binding z-score (relative to random genomic background probes); higher = stronger binding; sequences stand for … in GC…GCGATTGACAGCGTAGAATGAAGG
The procedure, abridged: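 Custom Agilent 4×180K protein-binding microarrays carried double-stranded probes, each with a 34-nt variable region. These regions held direct-repeat seeds, single-nucleotide variants, half-site ablations and random human genomic background sequences. Ligand-free nuclear receptor dimers were incubated on the arrays for 1 h, antibodies against each partner (one per run) detected binding, and scanned fluorescence was regression-normalized. Binding z-scores take the random background probes as reference.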
As for CATGCTAGGTCAATGGTCAGCTAAAGCAGCTCGC, the PBM binding z-score amounted to 4.43.

TTACCAAGGTGAAGGTCGTTGACCCCTCTGTAGA returned a PBM binding z-score of 2.12.

In turn, TTACCAGGGTGAGCTGAGGTCGTTGATCCAACTC displayed a PBM binding z-score of 0.39.

Sequence CCTACTGGGCCCTCAGGTCATTGATATCAACGTT had a PBM binding z-score of 0.939.

In turn, ACTAGCAGGCTAAGGGTCACTCAAGATTAGTCCG registered a PBM binding z-score of 3.65.

The sequence TCTTTTAGATCAGCAGGTTAAGAAAGCTGGCCAA gave a PBM binding z-score of 0.197.

The sequence AGAATGAGGTTATTAAGTTCAGGGAATTGCGGTC had a PBM binding z-score of 1.43.

CGGCCTAGGTCAGGGCCAGTATAGGAGGAACGTT returned a PBM binding z-score of 3.41.

Sequence ACTATTAGTTGACTGAGGGCAACCGATACGACGC yielded a PBM binding z-score of 1.38.

In turn, CATTACGGGTCACGAGGTTATAGCACGACGAGCG registered a PBM binding z-score of 5.8.

CTACCAAGGTGAACAAGGTCATTGATTACTATTC: the PBM binding z-score amounted to 3.4.

TCTGCTAGTTCAGTTGGTCAGCTAACGAGCTGCC showed a PBM binding z-score of 0.0684.

With GCTAGTTGGTCAGTAAAAGGTCACAAACCGGTCG, the PBM binding z-score worked out at 4.28.

With ATCGAGAGGTCGTGAGGTGAGTATACAGAAAGGC, the PBM binding z-score turned out to be 3.28.

CGTCCAAGGTCAAACGTCAGTGAAGAGATGACGG: the PBM binding z-score came to 6.4.

ATTTCTAGGTAACCAAGTTCAGTGAATGCCGAAC displayed a PBM binding z-score of 0.952.

As for CGTCAAAGTTCACGGTAACGTAACAGAAAGCAGC, the PBM binding z-score is 7.19.

TTACCAAGGTGAAAGGTCGTAGATGCACGCCTTG returned a PBM binding z-score of 2.1.

Sequence ATATCTAGGTAACCAAGTTCAGTGAATGCCGAAC had a PBM binding z-score of 0.923.

On to ATCTCAAGGTAAAGTTCAGTGAAAGATCGATAGA, for which the PBM binding z-score came to 2.96.

Sequence CCTACTGGGCCATCAGGGCATTGATATCAACGTT showed a PBM binding z-score of 0.438.

As for CCTATGAGTTGACCATAAGGGCAACCGAAGCTCG, the PBM binding z-score stood at 1.09.

TCTGCTAGGTGAGTTGGTCAGCTAACGAGCTGCC registered a PBM binding z-score of -0.369.

The sequence GGAACGAGGGCAAAGTTGCTAGCATCTGTCGACG displayed a PBM binding z-score of 1.73.

ATCGCTAGGTAAGACTCAGTTCAGTGAAGAACGC came in with a PBM binding z-score of -0.262.

With ATCTCAAGGTAACAAGTTCAGTGAAAGAGAGGAC, the PBM binding z-score was 1.79.

With CCTTACGGCTCACTGACAGGTTATAGCATTTGGA, the PBM binding z-score was determined as 0.301.

Regarding TCTATTGGTTGAAGGGCAACCGACGAGTCCGTTT, the PBM binding z-score came out at 0.586.

For the sequence TCTATTAGTTGAAGCGCAACCGACGAGTCCGTTT, the PBM binding z-score was -0.507.

CGCCCAAGGTCATAGGAGGTCAGTGAAGACAGAT showed a PBM binding z-score of 7.14.

With ATATCTAGGTTAAGGGTCATTCAGGTTGGTTCGC, the PBM binding z-score turned out to be 3.86.

Take CAAACTAGGTCACGAAAGGTCAAAGTAGAATGAC: the PBM binding z-score stood at 8.94.

ACTATTAGTTGACTTAGGGCAACCGGTACGACGC came in with a PBM binding z-score of 0.734.

In turn, CAAACTAGGTCAAAGTCAAAGTCGGTTTGTGCCA registered a PBM binding z-score of 4.41.

As for CCTACTGGGCCATTCAGAGGTCATTTATCATATG, the PBM binding z-score stood at 2.73.

Regarding TCATATAGGTAAATGCTAGGTTAAAGTCCGATCT, the PBM binding z-score amounted to 0.598.

TTACCAAGGTGAGGGTCGTTGATCCCTCTGTAGA: the PBM binding z-score was 0.443.

With CCTAGCAGGCCAGGGTCAATCAAGCATTTCGCTT, the PBM binding z-score is 2.33.

Turning to TCTCAAAGTTCAAAGGTAACGTAAGTATCCACAC, the PBM binding z-score amounted to 6.25.

Turning to ATATGTAGGTTATCGGGTCATTTAGTTTGCGCAT, the PBM binding z-score came to 2.33.
